PubChem BioAssay AID485317 (Broad Institute, 2010)
In all, about 290,000 compounds went through this assay and about 11,000 (3.8%) were called active. This is one part of a sample in which actives are shown more often than they occur.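 Rule for the calls: active = mean replicate inhibition above about 79%, with every replicate also reaching it (limit read from the data); inconclusive = only one of the two criteria met; inactive = mean below limit and not every replicate reaching it.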

What follows are compounds tested against FAD-linked sulfhydryl oxidase ALR (Homo sapiens) (UniProt P55789) (assay: inhibitors of human ALR sulfhydryl oxidase, primary screen, biochemical, H2O2 detection, HRP-luminol luminescence, single point (AID 485317)). Conditions: purified ALR, DTT oxidation, active compounds read high, concentration not given here.
FAD-linked sulfhydryl oxidase ALR (Homo sapiens), sequence (P55789 whole entry, looked up): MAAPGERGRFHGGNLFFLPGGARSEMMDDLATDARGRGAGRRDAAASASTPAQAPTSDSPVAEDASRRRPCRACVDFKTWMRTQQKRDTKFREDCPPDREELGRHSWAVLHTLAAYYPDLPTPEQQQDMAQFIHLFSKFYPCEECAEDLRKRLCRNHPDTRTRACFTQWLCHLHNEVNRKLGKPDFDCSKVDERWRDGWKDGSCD

inhibition, inactive:
COc1ccc(S(=O)(=O)NC(C)C(=O)Nc2cccc([N+](=O)[O-])c2)cc1 (stereo not given) 3.92%, CCOc1ccccc1Oc1cn[nH]c1-c1ccc(OC)cc1O 59.2%, CSc1ccc(NC(=O)/C=C/C(=O)O)cc1 0.113%, COc1ccc(CCNc2cc(N3CCN(C(=O)c4ccccc4OC)CC3)ccc2[N+](=O)[O-])cc1OC -7.83%, COc1cccc2sc(Nc3nc(C)c(C(C)=O)s3)nc12 32.7%, O=C(OCC1OC(Oc2ccc(O)cc2)C(O)C(O)C1O)c1ccccc1 (stereo not given) 23.2%, CN(C)/C=C1/Nc2ccccc2C1=O 31.9%, O=C(Nc1ccccc1-c1nc2ccccc2[nH]c1=O)c1cccs1 1.37%, CC1CCN(C2=NC(=O)/C(=C/c3cn[nH]c3-c3ccccc3)S2)CC1 28.2%, CCN(C(=O)CSc1ncnc2c1cnn2-c1ccccc1)C1CCS(=O)(=O)C1 (stereo not given) 8.44%, Cc1ccc(C(=O)NC(=S)NCc2cccnc2)cc1 24.9%, CCn1c(SCC(=O)Nc2ccc(OC)c(OC)c2)nnc1-c1c[nH]c2ccccc12 -15.3%, CCOC(=O)c1c(N)nn(C(=O)c2ccccc2)c1-c1ccccc1 3.16%, Cc1cc(=O)oc2c(C)c(OCC(=O)NCCN3CCOCC3)ccc12 -3.13%, COc1ccc(N2CCN(C(=O)COC(=O)c3cccc(S(=O)(=O)Nc4ccccc4OC)c3)CC2)cc1 1.72%, CCN(CC)CCNC(=O)c1ccc(NC(=O)c2cc(-c3ccncc3)nc3ccccc23)cc1 -5.03%, CCOc1ccc(C(=O)NCC(=O)N2CCN(c3ccc(C(F)(F)F)cn3)CC2)cc1 1.77%, COc1ccc(S(=O)(=O)Nc2c(C)n(C)n(-c3ccccc3)c2=O)cc1 -9.38%, Cn1cccc1C(=O)OCC(=O)c1ccc(Br)s1 0.737%, COc1cc2cc(C(=O)N/N=C/c3cccc(OC)c3OC)[nH]c2cc1OC 15.9%, O=C(COc1ccc(F)cc1Br)NCC1COc2ccccc2O1 (stereo not given) -3.27%, O=C(NNC(=O)c1ccc(-n2cncn2)c([N+](=O)[O-])c1)c1ccccc1 -16.9%, CCN(CC(=O)Nc1c(F)cccc1F)C(=O)c1ccc(S(=O)(=O)N2CCCCC2)cc1 -1.01%, COc1cc(C(=S)N2CCOCC2)ccc1O -6.46%, Cc1nc2ccccc2c(=O)n1-c1ccc(F)c(NC(=O)c2cccs2)c1 -7.89%, CCCS(=O)(=O)Nc1ccc(-c2cn3c(n2)SCC3)cc1 4.68%, COc1ccc(S(=O)(=O)N(C)C[C@@H]2Oc3ccc(NS(=O)(=O)c4cn(C)cn4)cc3C(=O)N([C@@H](C)CO)C[C@@H]2C)cc1 0.531%, CN(CC(=O)Nc1ccc(F)c(F)c1F)C(=O)Cn1cnc2c1c(=O)n(C)c(=O)n2C -6.05%, CC(=O)CC(CC(=O)NC1CCCCC1)c1ccccc1 (stereo not given) -6.14%, COc1ccc(Nc2ccc([N+](=O)[O-])cn2)cn1 -22.9%, CC1(C)CC(=O)C=C(c2ccc(Cl)c(C(F)(F)F)c2)C1 3.75%, CCN(CC(=O)Nc1ccccc1OC)C(=O)CC1CC2CCC1C2 (stereo not given) 1.64%, COCCCn1c(SCC(=O)Nc2oc(C)c3c(C)n[nH]c(=O)c23)nc2sc3c(c2c1=O)CCC3 -9.92%, CC1CCN(C(=O)CCNC(=O)c2ccccc2)CC1 0.139%, C=CCC1(C(=O)N(C)Cc2ccccc2)CCN(C(=O)OC(C)(C)C)CC1 -25%, CCOC(=O)CSC1=C(C#N)C(c2sccc2C)CC(=O)N1 (stereo not given) 2.21%, CCCC[C@@H]1CN=C(N)N1CCc1cccc(F)c1 -12.6%, O=C(CC(O)(C(F)(F)F)C(F)(F)F)Nc1ccc(Cl)c(Cl)c1 31.6%, Nc1c(-c2ccccc2)nnn1Cc1ccccc1 -6.35%, COc1ccc(S(=O)(=O)N2CCCCCC2)cc1C(=O)N(C)Cc1cccc(OC)c1OC -1.21%, COCCn1c(SCC(=O)N2CCCCCC2)nc2c(c1=O)SCC2 -0.691%, CCN(CC(=O)Nc1c(F)cccc1F)C(=O)C1CCC1 -1.96%, CC(=O)c1c(OCC(=O)N(C)C2CCCCC2)ccc2c(C)cc(=O)oc12 -4.49%, CCOc1ccc(/C=N/NC(=O)C(C)Sc2ccccn2)cc1OCC (stereo not given) -8.94%, CC1CCCN(C(=O)CN2C(=O)c3ccccc3S2(=O)=O)C1 (stereo not given) -1.06%, Cc1nc2nc(SCC(=O)Nc3cccc(F)c3)[nH]c2cc1Br -13.2%, O=C(/C=C/c1ccccc1)c1ccoc1 13.2%, O=C(COC(=O)c1ccc(Br)o1)NC12CC3CC(CC(C3)C1)C2 -1.81%, COc1ccccc1N1CCN(C(=O)C2Cc3ccccc3CN2C(=O)c2ccco2)CC1 (stereo not given) 19.8%, CCc1nnc(NS(=O)(=O)c2ccc(N=Cc3c(C)[nH]n(-c4ccc(C)cc4)c3=O)cc2)s1 63.1%, CCCCCCSc1ccc([C@@H]2[C@H]3C(=O)N(CC)C(=O)[C@H]3[C@]3(C(=O)OC)CCCCN23)cc1 3.32%, CCc1ccc(NC(=O)CN2C(=O)COc3ccc(S(=O)(=O)N4CCCC4)cc32)cc1 -3.09%, O=C(Nc1nsc(-c2ccccc2)n1)c1ccncc1 1.28%, COc1ccc(OCC(=O)Nc2cc(C)c(Cl)cc2OC)c([N+](=O)[O-])c1 -2.93%, Cc1ccc(Nc2ncnc3c2cnn3C)c(C)c1 -4.69%, CC(C)n1ncc2c(C(=O)Nc3ccc(CC#N)cc3)cc(C3CC3)nc21 -14.1%, CCC(C)N1C(=S)SC(C)(C)C1N(O)C(=O)NC1CCCCC1 (stereo not given) -8.63%, COc1cc(NC(=O)COC(=O)c2cc(S(=O)(=O)N3CCOCC3)ccc2F)cc(OC)c1 -2.6%, O=C(NCCN1CCOCC1)c1cccc(S(=O)(=O)Nc2ccc(F)cc2)c1 -5.52%, Cc1cc(O)c(Sc2ccccc2)c(=O)o1 -17.8%, COc1ccc2c(c1)CCNC2Cc1ccc(OC)c(O)c1 (stereo not given) 22%, N/C(Cc1ccc([N+](=O)[O-])cc1)=N\OC(=O)COc1ccc2ccccc2c1 -17.6%, COc1ccc(CNc2nc3c(c(=O)[nH]c(=O)n3C)n2Cc2ccccc2)cc1 -2.89%, CC(C)(C)OC(=O)C[C@@H]1C/C=C\C[C@@H](CC(=O)N[C@@H](CO)Cc2ccccc2)C(=O)N2CCC[C@H]2COC1=O -8.71%, COc1ccc(/C=C2\SC(=O)N(CCC(=O)NCCCn3ccnc3)C2=O)cc1 -4.29%, CC(C)(C)OC(=O)N[C@H](C(=O)OC(C)(C)C)c1ccc(Br)cc1 -0.888%, COc1cc(OC)cc(-c2c(C#Cc3ccsc3)c3cc(-c4ccc(OC)cc4F)ccc3n2C)c1 -17.2%, COc1ccc(S(=O)(=O)N2CCN(C(C)C(=O)Nc3ccc(C(C)C)cc3)CC2)cc1 (stereo not given) -3.15%, COc1cccc(NC(=O)Cn2c3ccc(F)cc3c3nc4n(c(=O)c32)CCS4)c1 -3.06%, CN1CCN(C(=O)c2ccc(-c3ccc(Br)cc3)o2)CC1 6.66%, COc1ccccc1N(CC(=O)Nc1ccc(C)cc1Cl)S(=O)(=O)c1cccs1 -3.47%, CCOc1ccc(NC(=O)CN(C)C(=O)c2c(C)noc2C)cc1OCC -5.01%, COc1ccc(C(=O)NCC(=O)N/N=C/c2ccc([N+](=O)[O-])o2)cc1OC -60.3%, COc1cc([N+](=O)[O-])ccc1NC(=O)COC(=O)CCOc1ccc(C)cc1 24.6%, O=C(COC(=O)c1cccc(Cl)c1)Nc1ccc2[nH]c(=O)[nH]c2c1 -0.957%, COc1ccc(-c2csc3ncnc(N4CCN(S(=O)(=O)c5cccc(F)c5)CC4)c23)cc1 0.272%, COCC(=O)N=Nc1c(O)[nH]c2ccccc12 -3.07%

inhibition, active:
CCn1c(SCC(=O)Nc2ccc(Br)cc2)nc2sc3c(c2c1=O)CCN(C)C3 99%, COc1ccc(N2CCN(C(=O)c3cccs3)CC2)cc1 93.9%, CC[N+](C)(CC)CCC[n+]1c(-c2ccccc2)c2cc(N)ccc2c2ccc(N)cc21 90.7%, O=C(N/C(=C\c1ccc(O)cc1)C(=O)N1CCCCC1)c1ccccc1 99%, O=C(Cc1ccccc1)Nc1ccc(C(=O)Nc2ccccc2C(=O)O)cc1 87.1%, COc1ccc2c(c1)C(=O)Nc1cc(Cl)ccc1N2 87.7%, CC(C)(C)c1ccc(Oc2ccc(N)cc2)cc1 98.6%, Oc1ccc(/C=N/NC2=NCCCCC2)c(O)c1 81.4%, Oc1ccc2nc(Cc3ccccc3)[nH]c2c1 98.6%, COc1cccc(N2CCN(C(=O)C3CCCN(S(=O)(=O)c4cnc[nH]4)C3)CC2)c1 (stereo not given) 98.9%, Cc1ccc(CSCC(N)C(=O)O)cc1 (stereo not given) 99.1%, CC(=O)Nc1ccc(Nc2c3ccccc3nc3ccccc23)cc1 89.9%, Cc1ccc(Nc2c(F)c(F)c(F)c(F)c2C(=O)O)c(C)c1 98.2%, Cn1c(-c2sc3cc(C(F)(F)F)cnc3c2-c2ccccc2)n[nH]c1=S 96.3%, CCCCNC(=O)Nc1c(C)cc(SC#N)cc1C 96.7%, Cc1cccc(-c2nc(CS(=O)CC(=O)NC(C)CCc3ccccc3)c(C)o2)c1 (stereo not given) 92%, COc1cc(N/C=C2\CC(=O)NC(C)=C2C#N)cc(OC)c1OC 97.1%, S=c1[nH]nc2c3c4c(sc3ncn12)CCCC4 97.9%
